Hits are enriched below; roughly 0.88% of the tested compounds scored in any of these assays.
APE1 inh: qHTS Assay for Inhibitors of the Human Apurinic/apyrimidinic Endonuclease 1 (APE1) | DNA repair nuclease/redox regulator APEX1 (Homo sapiens), P27695 | recombinant APE1, TAMRA/BHQ-2 abasic DNA cleavage fluorescence | Potency, µM (titrated, usually from 65.8 µM), for inactives: at the top dose activity change, negative = inhibition, usual class: inhibitors | actives 0.35% (n = 350,000) | AID 2517, 2012;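 note: plate controls were vehicle for no effect and reference inhibitor for full effect; nearly all actives have a fitted effect of over 55% in size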
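Substrate: short duplex with […] THF abasic site, 5'-TAMRA and 3'-BHQ-2, 50 nM final. APE1 at 0.75 nM, preincubated 15 min RT with compound. Fluorescence increase from first to third read measured activity.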
ERG-DNA inh: qHTS for Small Molecule Inhibitors of the ERG Ets/DNA interaction | fluorescence polarization, His-ERG Ets domain / labelled DNA | Potency, µM (titrated, usually from 76.9 µM), inactives show at the top dose FP activity, negative = inhibition, hits mostly inhibitors | actives 0.028% (n = 370,000) | AID 624246, 2012; active = well fitted inhibition curve with a large enough effect in the polarisation, with a control signal flat; inconclusive = small, poorly fitted or top-dose-only effect, or effect the other way, or a change in a side signal; inactive = no such curve, though single readings can be large or run the other way; the % refers to the polarisation;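 note: polarization taken with two DNA probes labelled with fluorescein and Texas red; % of control where 0% means no effect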
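His-tagged ERG Ets domain (1 uM in the protein solution; 300mM KCl, 50mM Tris-HCl, 1mM EDTA, 1mM DTT, pH 7.5) received compound, then a probe mix of 5 nM fluorescein-DNA and 100nM Texas-615-DNA. Fluorescence polarization was read for both dyes.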
RECQ1 inh-1: qHTS Assay for Inhibitors of RecQ-Like Dna Helicase 1 (RECQ1); RECQ1 DNA unwinding, red fluorescence kinetic read; Potency, µM (series often up to 57.3 µM), without a hit: top-dose activity, negative = inhibition, most hits filed as inhibitors; actives 0.54% (n = 240,000);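 note: plate controls were vehicle for no effect and no enzyme for full effect; nearly all actives have a fitted effect of over 30% in size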
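RECQ1T1 50 nM; forked duplex (20 bp + 30-nt ss tails) 200 nM, ATP 2 mM final; pH 8.0, 2 mM MgCl2, 2.5 ug/ml poly(dI-dC); 15 min compound preincubation; discontinuous kinetic read over 2 h at RT.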
GCN5L2 inh: qHTS Assay for Inhibitors of GCN5L2; GCN5L2 HAT assay, ThioGlo1 CoA-SH fluorescence; actives 0.21% (n = 390,000); Potency, µM (titrated, usually from 58.9 µM), for the others: top-dose activity change, negative = inhibition, most hits filed as inhibitors; note: % is set by controls: 0 for no effect and ±100 for the full control effect
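Free CoA generated was detected with ThioGlo1 (50uM) fluorescence at Ex340nm/Em540nm, read immediately and after 20 min at room temperature. Enzyme, 20 nM in HEPES pH 7.5 buffer, saw compounds 15 min before adding 75uM H3(1-25) peptide and 70uM acetyl-CoA.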
BLM inh: qHTS Assay for Inhibitors of Bloom's syndrome helicase (BLM) | RecQ-like DNA helicase BLM (Homo sapiens), P54132 | recombinant BLM DNA unwinding, fluorescence dequenching | Potency, µM (highest dose often 56.1 µM), for the others: at the top dose activity change, negative = inhibition, most hits filed as inhibitors | actives 0.2% (n = 350,000) | AID 2528, 2010;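 note: plate controls were vehicle for no effect and no enzyme for full effect; nearly all actives have a fitted effect of over 35% in size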
WRN helicase inh: qHTS for Inhibitors of WRN Helicase | Bifunctional 3'-5' exonuclease/ATP-dependent helicase WRN (Homo sapiens), Q14191 | WRN helicase unwinding, fluorescent forked duplex, kinetic | Potency, µM (highest dose often 114 µM), for inactives: top-dose activity change, negative = inhibition, hits mostly inhibitors | actives 0.46% (n = 360,000); note: % is set by controls: 0 for no effect and ±100 for the full control effect; nearly all actives have a fitted effect of over 55% in size
Target sequence (Q14191 whole entry, looked up): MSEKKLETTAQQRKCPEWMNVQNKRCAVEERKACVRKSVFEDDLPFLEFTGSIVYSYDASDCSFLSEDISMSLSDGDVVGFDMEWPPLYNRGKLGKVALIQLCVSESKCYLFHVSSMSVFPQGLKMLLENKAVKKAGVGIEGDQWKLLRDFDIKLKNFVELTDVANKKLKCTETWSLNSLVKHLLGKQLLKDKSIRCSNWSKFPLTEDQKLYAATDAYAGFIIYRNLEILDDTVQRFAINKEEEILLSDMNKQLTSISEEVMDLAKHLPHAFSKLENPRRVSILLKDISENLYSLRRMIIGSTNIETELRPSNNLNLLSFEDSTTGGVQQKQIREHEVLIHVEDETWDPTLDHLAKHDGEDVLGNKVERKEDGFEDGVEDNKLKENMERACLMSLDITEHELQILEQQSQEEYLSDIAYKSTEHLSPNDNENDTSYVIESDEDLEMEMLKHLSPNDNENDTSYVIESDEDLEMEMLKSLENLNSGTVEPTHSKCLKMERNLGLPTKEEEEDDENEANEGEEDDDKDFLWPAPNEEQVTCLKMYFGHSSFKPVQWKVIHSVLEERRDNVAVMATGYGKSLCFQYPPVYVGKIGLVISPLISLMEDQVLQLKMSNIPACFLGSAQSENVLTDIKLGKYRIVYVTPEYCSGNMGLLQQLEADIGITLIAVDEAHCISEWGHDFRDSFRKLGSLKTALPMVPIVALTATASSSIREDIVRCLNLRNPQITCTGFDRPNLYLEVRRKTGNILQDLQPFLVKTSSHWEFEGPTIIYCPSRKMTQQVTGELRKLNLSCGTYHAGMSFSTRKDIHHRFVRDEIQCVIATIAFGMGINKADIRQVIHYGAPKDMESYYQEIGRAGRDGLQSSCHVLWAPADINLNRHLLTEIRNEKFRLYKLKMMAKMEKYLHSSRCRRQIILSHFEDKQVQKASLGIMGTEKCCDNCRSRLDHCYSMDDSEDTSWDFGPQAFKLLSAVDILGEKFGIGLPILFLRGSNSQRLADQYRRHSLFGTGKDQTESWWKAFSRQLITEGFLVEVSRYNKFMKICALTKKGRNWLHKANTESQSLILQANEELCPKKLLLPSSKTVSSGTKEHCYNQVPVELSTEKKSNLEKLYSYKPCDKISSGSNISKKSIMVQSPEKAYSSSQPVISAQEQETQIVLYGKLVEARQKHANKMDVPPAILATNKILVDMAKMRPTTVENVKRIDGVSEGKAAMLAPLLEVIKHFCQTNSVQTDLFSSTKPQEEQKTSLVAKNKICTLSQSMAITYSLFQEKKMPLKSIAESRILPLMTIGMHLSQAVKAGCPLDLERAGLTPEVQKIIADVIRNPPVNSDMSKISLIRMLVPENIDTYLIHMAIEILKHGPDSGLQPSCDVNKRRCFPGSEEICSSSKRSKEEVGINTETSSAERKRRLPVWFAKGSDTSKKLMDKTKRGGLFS
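Enzyme (20 nM final) and test compound sit together 15 min at room temperature before substrate addition. Substrate is a single-forked duplex oligonucleotide (100 nM) labelled with fluorophore and quencher, with 2 mM ATP; helicase unwinding raises red fluorescence, read kinetically.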
RECQ1 inh conf: Confirmation qHTS Assay for Inhibitors of RecQ-Like Dna Helicase 1 (RECQ1). shares compounds with RECQ1 inh-1. RECQ1 helicase DNA unwinding, fluorescence. Potency, µM (series often up to 229 µM), inactives show at the highest dose activity change, negative = inhibition, most hits filed as inhibitors. actives 28% (n = 610). AID 2708, 2010; note: % is set by controls: 0 for no effect and ±100 for the full control effect; nearly all actives have a fitted effect of over 45% in size
RECQ1 ADP FP: Counterscreen for RECQ1 Inhibitors: ADP Fluorescence Polarization Displacement Assay; shares compounds with RECQ1 inh-1; ADP fluorescence polarization displacement counterscreen; Potency, µM (series often up to 228 µM), inactives show at the top dose activity change, negative = inhibition, hits mostly inhibitors; actives 27% (n = 530); AID 2711, 2010; note: % is set by controls: 0 for no effect and ±100 for the full control effect; nearly all actives have a fitted effect of over 45% in size
RECQ1 inh-2: Confirmation qHTS Assay for Inhibitors of RecQ-Like Dna Helicase 1 (RECQ1) - Round 2 Cherry Picks. actives 15% (n = 1,100). Potency, µM (titrated, usually from 119 µM), for inactives: at the highest dose activity, negative = inhibition, actives largely listed as inhibitors. shares compounds with RECQ1 inh-1. recombinant RECQ1 DNA unwinding, red fluorescence; note: % is set by controls: 0 for no effect and ±100 for the full control effect; nearly all actives have a fitted effect of over 50% in size
The depositor's hits bear a star; i = inactive; ? = inconclusive; · = not tested or not shown; [ ] = dose if it differs, or a comment. Unless noted, calls come from the whole dose curve; as a rule, active = well fitted curve in the direction sought with a large enough effect; inconclusive = small, poorly fitted or top-dose-only effect, or another doubt; inactive = no such curve, though single readings can be large; an effect the other way counts as inactive or inconclusive. Potency is the fitted concentration of half-maximal effect.

SMILES	APE1 inh	ERG-DNA inh	RECQ1 inh-1	GCN5L2 inh	BLM inh	WRN helicase inh	RECQ1 inh-2	others
Cc1ccc(S(=O)(=O)N2CCc3ccccc3C2CN2C(=O)c3ccccc3C2=O)cc1 (centres undefined)	10%	-1%	32µM*	-7%	-9%	-6%	-13%
COCCn1c(=NC(=O)c2ccc(S(=O)(=O)N3CCc4ccccc4C3)cc2)sc2cc(OC)ccc21	-11%	-1%	-2%	-6%	-2%	-24%	·	RECQ1 inh conf=2%;RECQ1 ADP FP=-6%
CCN(CC)S(=O)(=O)c1ccc(OCC(=O)NC(=O)Cc2ccccc2)c([N+](=O)[O-])c1	5%	-3%	·	-8%	·	7%	·
Cc1cccn2c(=O)c(C(=O)NCc3cccc(F)c3)cnc12	·	8%	·	-1%	1%	·	·
CC(O)[C@@H]1NC(=O)[C@H](CCCN)NC(=O)[C@@H](Cc2c[nH]c3ccccc23)NC(=O)[C@H](Cc2ccc(O)cc2)NC(=O)[C@@H](NC(=O)[C@H](N)Cc2ccccc2)CSSC(C)(C)C(C(=O)N[C@H](C(N)=O)[C@@H](C)O)NC1=O (some centres undefined)	-1%	·	11%	15%	1%	·	·
CCC(C)CCCCC(=O)NC(CCN)C(=O)NC(C(=O)NC(CCN)C(=O)NC1CCNC(=O)C(C(C)O)NC(=O)C(CCN)NC(=O)C(CCN)NC(=O)C(CC(C)C)NC(=O)C(Cc2ccccc2)NC(=O)C(CCN)NC1=O)C(C)O (centres undefined)	·	·	5µM*	-6%	7.9µM*	·	·	RECQ1 inh conf=2.8µM*;RECQ1 ADP FP=?
CCOC(=O)CN1C(=O)S/C(=C/C=C/c2ccc(N(C)C)cc2)C1=O	-6%	146%	25µM*	-4%	?	?	32µM*
CCOC(=O)C1=C(N)n2c(s/c(=C\c3ccco3)c2=O)=C(C(=O)OC(C)C)C1c1ccco1 (centres undefined)	?	-7%	32µM*	-8%	-12%	-2%[57.1 µM]	-26%
COCCOC(=O)C1=C(C)NC(=O)NC1c1ccco1 (centres undefined)	?	2%	i	2%	-14%	9%	·
N#CC(C#N)=C1C=C2C=C(N3CCOCC3)CCC2CC1 (centres undefined)	-9%	86%	i	2%	-22%	-11%	·
CC(C)CC(=O)Nc1ccc(C(=O)Cn2nc(C(=O)O)c3ccccc3c2=O)cc1	5%	-1%	1%	0%	-4%	-7%	·	RECQ1 inh conf=5%;RECQ1 ADP FP=20%
CCNC(=O)COC(=O)c1cc(-c2ccco2)nc2ccccc12	25µM*	-7%	28µM*	-19%	?	-21%[11.6 µM]	?
O=C(N/N=C/c1ccc(O)c(O)c1)c1ccc(CSc2cccc3cccnc23)cc1	-11%	-5%	11µM*	-7%	-19%	?	·	RECQ1 inh conf=-14%[114 µM];RECQ1 ADP FP=18%[91.9 µM]
CCn1c(SCC(=O)Nc2ccc(C)cc2)nc2sc3c(c2c1=O)CCN(C)C3	20%	6%	·	-6%	4%	-1%	·
